# Activity calls are given as the source filed them. The calls were made as follows: active = hit-call score of the fitted dose curve at least 0.9, where 1 is the maximum; inactive = score below 0.9.
# Experiment: APR_HepG2_StressKinase_72hr: Apredica 72-hour HepG2 Assay for Stress Kinase (AID 2282921)
# Details: HepG2 stress kinase (phospho-c-Jun) imaging, actives raise or lower the signal
# Outline: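 Stress kinase signal reflects nuclear phospho-c-Jun staining in fixed, permeabilized cells exposed 72 h to compound at 0.39–200 uM; DMSO-normalized, fitted for increases or decreases.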
Structure (SMILES),outcome,AC50
CC(C)(C)CC(C)(C)c1ccc(O)c(-n2nc3ccccc3n2)c1,inactive,
CC(=O)NC1(c2cccc(F)c2)CCN(CC[C@@]2(c3ccc(Cl)c(Cl)c3)CN(c3ccccc3)C(=O)CO2)CC1,,24 µM (active)
CCc1ccc(CCOc2ccc(CC3SC(=O)NC3=O)cc2)nc1 (stereo not given),inactive,
CCOC(=O)CC(O)(CC(=O)OCC)C(=O)OCC,inactive,
Oc1cc2ccccc2c2ccccc12,inactive,
CC[C@H](C)[C@@H](C(=O)O)n1sc2ccccc2c1=O,inactive,
CCCCC[C@H](O)CC(=O)CCc1ccc(O)c(OC)c1,inactive,
CN1CCN(c2ccccc2/C=C2\SCCN(c3ccc(Cl)c(Cl)c3)C2=O)CC1,,19.4 µM (active)
Cc1oc(-c2ccccc2)nc1CCOc1ccc(C[C@H](Nc2ccccc2C(=O)c2ccccc2)C(=O)O)cc1,inactive,
CCc1nn(C2CCCCC2)c2cc(C3(C#N)CCC(C(=O)O)CC3)ccc12 (stereo not given),inactive,
CC[C@H](c1ccc(O)cc1)[C@@H](CC)c1ccc(O)cc1,inactive,
N#C[C@@H]1CC(F)(F)CN1C(=O)CNC1CC2CCC(C1)N2c1ncccn1 (stereo not given in full),inactive,
CCCCCCCCCCCCc1ccccc1S(=O)(=O)O,,112 µM (active)
OCCC(F)(F)C(F)(F)C(F)(F)C(F)(F)C(F)(F)C(F)(F)C(F)(F)C(F)(F)F,inactive,
C[C@@H]1C[C@H]2[C@@H]3CCC4=CC(=O)C=C[C@]4(C)[C@@]3(F)[C@@H](O)C[C@]2(C)[C@@]1(O)C(=O)COP(=O)(O)O,inactive,
COCC(C)O (stereo not given),inactive,
OC1CCCCC1,inactive,
O=[N+]([O-])c1ccc(O)cc1,inactive,

Structure (SMILES),outcome,AC50
CC(C)(C)c1cc(C(C)(C)C)c(O)c(C(C)(C)C)c1,inactive,
O=C(OCCOCCOC(=O)c1ccccc1)c1ccccc1,inactive,
CCC(C)(C)C1CCC(O)CC1 (stereo not given),inactive,
Cc1cc(CCN2CCN(c3nsc4ccccc34)CC2)cc2c1NC(=O)CC2(C)C,inactive,
c1ccc2cc3c(ccc4ccccc43)cc2c1,inactive,
CCCOC(=O)c1ccc(O)cc1,inactive,
CN1CCC[C@H]1c1cccnc1,inactive,
NC(=O)N(O)[C@@H]1C=C[C@H](Oc2cccc(Oc3ccc(F)cc3)c2)C1,inactive,
COC(=O)CCCCC(=O)OC,inactive,
CC(O)CO (stereo not given),inactive,
O=C(O)Cc1cc(I)c(Oc2cc(I)c(O)c(I)c2)c(I)c1,inactive,
CC(=O)CC(C)(C)O,inactive,
CCN(CC)CCNc1ccc(CNC=O)c2sc3ccc(OC)cc3c(=O)c12,inactive,
CCCCC(CC)COC(=O)CCCCC(=O)OCc1ccccc1 (stereo not given),inactive,
CC#C[C@]1(O)CC[C@H]2[C@@H]3CCC4=CC(=O)CCC4=C3[C@@H](c3ccc(N(C)C)cc3)C[C@@]21C,inactive,
c1ccc2c(c1)Cc1ccccc1-2,inactive,
CCCCCCCCOC(=O)CCCCCCCCC(=O)OCCCCCCCC,inactive,
